About 83,000 compounds went through this panel and 20% of them were active in at least one assay; those are over-represented in the sample as a whole.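 The test compound was applied at a single concentration to cells in 96-well plates for 48 hours, and percent growth was recorded.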 The source made the active and inactive calls. How the source made its calls: active means growth percent below 10; inactive means the rest.
Key:
Assay in all cases: NCI-60 one-dose screen, 48 h (100 = growth as untreated, 0 = no growth, -100 = all killed)
Conditions in all cases: 10 µM unless noted
[1] = system: HCT-15 colon
[2] = system: HT29 colon
[3] = system: SNB-75 CNS
[4] = system: SNB-19 CNS
[5] = system: U251 CNS
[6] = system: PC-3 prostate
[7] = system: SK-MEL-5 melanoma
[8] = system: UACC-62 melanoma
[9] = system: LOX IMVI melanoma
[10] = system: SK-MEL-28 melanoma

Measured: growth

Nc1ccc(Cl)c2c(=O)c3ccccc3[nH]c12
inactive: [1] 83.1% | [2] 100% | [3] 84.2% | [4] 88.5% | [5] 92.2% | [6] 76.6% | [7] 53.1% | [8] 93.6% | [9] 71.4% | [10] 113%

Cc1nc2ccccc2c(/C=C/c2ccc(Br)cc2)c1C(=O)/C=C/c1ccccc1
active: [1] -27.3% | [2] -15.1% | [4] -11.6% | [5] -81.9% | [7] 6.82% | [8] -5.46% | [9] -89.6% | [10] 3.46%
inactive: [3] 51.3% | [6] 19.7%

O=C(c1ccccc1)[C@@H](c1ccccc1)[C@]1(O)C(=O)Nc2ccccc21
inactive: [1] 100% | [2] 101% | [3] 83.7% | [4] 94.1% | [5] 101% | [6] 90.7% | [7] 92.1% | [8] 85.9% | [9] 91.1% | [10] 96.2%

COc1cccc(-c2cc(-c3ccc(Nc4nc(Nc5ccc(Cl)cc5)nc(Nc5ccc(Cl)cc5)n4)cc3)nc(N)c2C#N)c1
active: [5] 3.83% | [6] -5.44% | [9] -33.6% | [10] -59.7%
inactive: [1] 22.8% | [2] 16.8% | [3] 65.9% | [4] 106% | [7] 13% | [8] 76.4%

COc1cc(C2CC(c3cccc(Nc4ccncc4)c3)=Nc3c(N)ncnc3N2)cc(OC)c1OC (stereo not given)
inactive: [1] 88.3% | [2] 98.1% | [3] 83.8% | [4] 93.8% | [5] 77.7% | [6] 93.8% | [7] 93.7% | [8] 87.3% | [9] 91.3% | [10] 102%

COc1cccc(C2C(C#N)=C(N)Oc3c2ccc2ccccc32)c1 (stereo not given)
inactive: [3] 79.8% | [4] 37.3% | [5] 24.6% | [6] 21.5% | [8] 37.6% | [9] 14.6% | [10] 69.3%
active: [1] 9.22% | [2] 7.48% | [7] -1.37%

COc1c(O[C@@H]2OC(CO)[C@H](O)[C@H](O)C2O)cc2oc3cc(O)c(CC=C(C)C)c(O)c3c(=O)c2c1CC=C(C)C (stereo not given in full)
inactive: [1] 97.9% | [2] 93.6% | [3] 93.9% | [4] 96.1% | [5] 77.9% | [6] 73.8% | [7] 97.8% | [8] 83.8% | [9] 85.2% | [10] 106%

C=C1CC[C@@H]2[C@](C)(COC(C)=O)[C@H](OC(C)=O)CC[C@@]2(C)[C@@H]1CC(Nc1ccc(S(=O)(=O)Nc2nccc(C)n2)cc1)C1=CCOC1=O (stereo not given in full)
inactive: [4] 53.6% | [5] 14.6% | [6] 41.5% | [7] 45% | [8] 24.2%
active: [1] -42% | [2] -28.2% | [3] 9.66% | [9] -72.9% | [10] -7.05%

O=C(O)COc1ccc(F)cc1
inactive: [1] 104% | [2] 93.8% | [3] 99.8% | [4] 99.8% | [5] 102% | [6] 96.2% | [7] 102% | [8] 102% | [9] 99% | [10] 116%

CCN1CCN(CCOc2ccc(CNc3ccc4nc(CCC5CCCCC5)[nH]c4c3)cc2)CC1
inactive: [3] 79.8% | [4] 39.3% | [6] 42%
active: [1] -17.7% | [2] 8.35% | [5] -19.7% | [7] -96.5% | [8] -16.4% | [9] -78.6% | [10] -88%

O=C1/C(=C/c2ccccc2)COc2ccc(O)cc21
inactive: [1] 57.1% | [2] 62.7% | [3] 99.7% | [4] 93.6% | [5] 55.1% | [6] 84.2% | [7] 97.3% | [8] 86.6% | [9] 89.8% | [10] 103%

CC(C)(C)n1cc(-c2ccnc(NCCNS(=O)(=O)c3ccc(Br)cc3)c2)c(-c2cccc(O)c2)n1
active: [1] -0.0275% | [2] -11% | [7] -19%
inactive: [3] 19.4% | [4] 52.3% | [5] 21.7% | [6] 25.4% | [8] 49.6% | [9] 12.7% | [10] 38.5%

C=C(C)[C@@H]1CCC[C@]2(C(=O)OC)CC[C@]3(C)[C@@H](CC[C@@H]4[C@@]5(C)CCCNC(C)(C)[C@@H]5CC[C@]43C)[C@@H]12
inactive: [1] 93.1% | [2] 56.5% | [3] 91.7% | [4] 88.3% | [5] 94.1% | [6] 74.1% | [7] 90% | [8] 87.8% | [9] 97.8% | [10] 94.3%

N=C(N)c1ccc(-c2ccc(-c3ccc(Cl)cc3Cl)s2)nc1
active: [1] -15.2% | [2] 4.27% | [5] -10.6% | [9] -67.9%
inactive: [3] 92.4% | [4] 56.3% | [6] 73.2% | [7] 97.7% | [8] 103% | [10] 116%

CCNCCNc1c(C)c(-c2ccc(C(F)(F)F)cc2)c(C#N)c2nc3ccccc3n12
inactive: [1] 78.6% | [2] 77.3% | [3] 57.6% | [4] 78.6% | [5] 78.8% | [6] 76.1% | [7] 87.2% | [8] 92.4% | [9] 82.5% | [10] 103%

Cc1ccc(C23CCC(=O)N2CCc2cncn23)cc1 (stereo not given)
inactive: [1] 98.9% | [2] 98.3% | [3] 111% | [4] 97.7% | [5] 97.2% | [6] 95% | [7] 98.8% | [8] 95.8% | [9] 105% | [10] 106%

CCC(C)C(N)C(=O)NC(CC(C)C)C(=O)N1CCCC1C(=O)NC(Cc1c[nH]c2ccccc12)C(=O)NC(CCCCN)C(=O)NC(Cc1c[nH]c2ccccc12)C(=O)N1CCCC1C(=O)NC(Cc1c[nH]c2ccccc12)C(=O)NC(Cc1c[nH]c2ccccc12)C(=O)N1CCCC1C(=O)NC(Cc1c[nH]c2ccccc12)C(=O)NC(CCCNC(=N)N)C(=O)NC(CCCNC(=N)N)C(N)=O (stereo not given)
inactive: [1] 106% | [2] 83.5% | [3] 105% | [4] 106% | [5] 112% | [6] 91.7% | [7] 104% | [8] 102% | [9] 98.5% | [10] 114%

C=C(C)[C@@H]1CC[C@]2(COC(=O)c3cccnc3)CC[C@]3(C)[C@H](CC[C@@H]4[C@@]5(C)CCCN(C(=O)c6cccnc6)C(C)(C)[C@@H]5CC[C@]43C)[C@@H]12
active: [7] 2.5%
inactive: [1] 24.9% | [2] 32.3% | [3] 53.3% | [4] 47.1% | [5] 25.6% | [6] 14.6% | [8] 28.4% | [9] 21.3% | [10] 51.3%

CCOC(=O)C1=C(c2ccccc2)N=C2N(c3ccccc3)N=C(C(C)=O)N2C1c1ccc(Br)cc1 (stereo not given)
inactive: [1] 92.2% | [2] 85.1% | [3] 85.8% | [4] 88.7% | [5] 98% | [6] 77.6% | [7] 94% | [8] 72.4% | [9] 95.4% | [10] 99.9%

Cc1c(C(=O)C(SC(=S)N2CCOCC2)SC(=S)N2CCOCC2)nnn1-c1ccc([N+](=O)[O-])cc1
inactive: [1] 89.3% | [2] 92.3% | [3] 94.2% | [4] 96.3% | [5] 95.3% | [6] 96.1% | [7] 107% | [8] 88% | [9] 108% | [10] 103%

COc1ccccc1-c1nc2ccc3[nH]ncc3c2c2c1CCCC2
inactive: [1] 88.6% | [2] 67.5% | [3] 38.3% | [4] 85.6% | [5] 96.7% | [6] 82% | [7] 83.4% | [8] 71.3% | [9] 80.5% | [10] 89.2%

CN1CC(c2ccccc2)C(C(=O)c2ccc(Br)cc2)C12C(=O)Nc1ccccc12 (stereo not given)
inactive: [1] 95.7% | [2] 87.2% | [3] 96.1% | [4] 89.9% | [5] 94.1% | [6] 70.7% | [7] 99% | [8] 78.4% | [9] 97.3% | [10] 114%

C=C(c1ccc(C(=O)O)c(F)c1)c1cc2c(cc1C)C(C)(C)C=CC2(C)C
inactive: [1] 79.3% | [2] 80.7% | [3] 89.9% | [4] 67.9% | [5] 65.7% | [6] 70.3% | [7] 69.7% | [8] 81.1% | [9] 81.4% | [10] 98.4%

CSc1nc(CC(C)C)c(C#N)c(=O)n1C
inactive: [1] 46.1% | [2] 69.7% | [3] 61% | [4] 82.1% | [5] 81.8% | [6] 62.9% | [7] 70.9% | [8] 53.8% | [9] 68.4% | [10] 68.3%

C=C(C)Cn1c(SCC(=O)c2cccs2)nc2sc3c(c2c1=O)CCCC3
active: [9] 4.51%
inactive: [1] 22.7% | [2] 38.9% | [3] 62.6% | [4] 45.1% | [5] 36.3% | [6] 48.6% | [7] 36.4% | [8] 44.8% | [10] 55.3%
